# Screening results as filed in PubChem BioAssay.
# TDP1 cell CPT: DT40-hTDP1 cell growth loss with CPT. Potency, µM (highest dose often 46.2 µM), inactives show at the highest dose activity change, negative = growth inhibition, hits mostly inhibitors. chicken DT40 Tdp1-/-;hTDP1 cells + 20 nM CPT, ATP luminescence, 48 h. AID 686979. actives 12% (n = 420,000); also: potency is read from the fitted curve at half-maximal effect; nearly all actives have a fitted effect of over 55% in size
#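 Chicken DT40 Tdp1-/- cells stably complemented with human TDP1 were seeded at 400 cells/well in medium containing 20 nM camptothecin, exposed to pin-transferred compounds, and grown at 37 °C for at least 48 hr. Viability was read as ATP luminescence.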
# TDP1 cell noCPT: qHTS for Inhibitors of human tyrosyl-DNA phosphodiesterase 1 (TDP1): qHTS in cells in absence of CPT. AID 686978, 2013. actives 15% (n = 420,000). Potency, µM (series often up to 46.2 µM), for the others: top-dose activity change, negative = growth inhibition, hits mostly inhibitors. DT40 Tdp1-/- hTDP1 cells, no CPT, ATP luminescence, 48 h; also: potency is read from the fitted curve at half-maximal effect; nearly all actives have a fitted effect of over 55% in size
#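 Readout: luminescence from CellTiter-Glo after 30 min in the dark at RT. Cells: DT40 Tdp1-/- with stable hTDP1, 400/well. Exposure: compounds alone, ≥48 hr, 37 °C.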
# HT1080 IDH1KD tx: toxicity to HT-1080 IDH1 knockdown cells (counter line) | Potency, µM (top dose mostly 46.1 µM), for inactives: at the top dose activity, negative = toxicity, hits mostly cytotoxic | HT-1080 IDH1 knockdown viability, ATP luminescence, 48 h | actives 2% (n = 360,000);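 also: potency is read from the fitted curve at half-maximal effect; 0% = DMSO wells and -100% = cell-free medium wells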
#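 Assay cells: HT-1080 with IDH1 knockdown, 750 per well, RPMI/5% FBS. Exposure: 48 h at 37 °C following 2 h pre-incubation. Read: CellTiter-Glo luminescence; fitted concentration-response, curve class assigned.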
# IL1B secr inh: inhibitors of inflammasome signaling (IL-1 beta secretion); THP-1 LPS/ATP IL-1B secretion, AlphaLISA, 16 h; active compounds read low; activity change, % at 57.5 µM; actives 4.7% (n = 360,000); in the data active = activity change below about -50%; inconclusive = mostly about -30% to -49%
#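 THP-1 cells pretreated 1 hr with compounds (up to 57.5 uM final), then stimulated with LPS (250 ng/mL final) plus ATP (1.25 mM final); secreted IL-1B measured by AlphaLISA after 16 hr, decreased signal indicating inhibition.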
# HT1080NT lethal: kills 2HG-producing HT-1080-NT fibrosarcoma cells | HT-1080-NT fibrosarcoma viability, CellTiter-Glo ATP luminescence, 48 h | Potency, µM (doses to about 46.1 µM), for the others: at the top dose activity, negative = less viability, hits mostly cytotoxic | actives 1.6% (n = 360,000);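 also: NT is the 2HG producing partner of a matched IDH1 knockdown line; potency is read from the fitted curve at half-maximal effect; 0% = DMSO-treated cells and -100% = media-only wells without cells; nearly all actives have a fitted effect of over 55% in size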
#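 Viability of the 2HG-overproducing fibrosarcoma line after 48 hours of compound exposure at 37 degrees C was determined by luminescence with CellTiter-Glo, and concentration-effect curves were then fitted and categorized.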
# The depositor's hits bear a star; ? = inconclusive; / = no result given; [ ] = another dose, or the depositor's remark. An excerpt weighted towards active compounds, which were near 19% of everything screened. Unless noted, calls follow the shape of the dose curve; as a rule, active = well fitted curve in the direction sought with a large enough effect; inconclusive = small, poorly fitted or top-dose-only effect, or another doubt; inactive = no such curve, though single readings can be large; an effect the other way counts as inactive or inconclusive. Unless noted, % is scaled to controls: 0 for no effect and ±100 for the full control effect.
SMILES,TDP1 cell CPT,TDP1 cell noCPT,HT1080 IDH1KD tx,IL1B secr inh,HT1080NT lethal
COc1ccccc1CCNC(=O)c1cc(C2CC2)nc2c1cnn2C(C)C,?,23µM*,1%,-11,4%
Cc1ccc2[nH]c3c(=O)n(CC(=O)N(CCN(C)C)Cc4ccccc4)ncc3c2c1,?,23µM*,/,/,/
OC(Cc1ccncc1)c1ccccc1Cl (stereo unspecified),-12%,-8%,6%,-4,3%
O=C(c1cc2c(=O)oc3ccccc3c2s1)N1CCN(c2cccc(Cl)c2)CC1,-20%,1%,/,/,/
Cc1ccc(-c2cc(C(=O)N/N=C/c3ccccc3O)n[nH]2)o1,5.2µM*,5.2µM*,?,84,?
COc1cc2nc(N(C)C)c(CNCc3cccc4ccccc34)cc2c(OC)c1OC,-6%[9.04 µM],?,/,/,/
CC1(c2ccc(O)cc2)NC(=O)N(c2ccccc2)N1 (stereo unspecified),33%,2%,10µM*,0,5.8µM*
CCCCn1c(N)c(N(CC(C)C)C(=O)C2=NN(c3cc(C)ccc3C)C(=O)CC2)c(=O)[nH]c1=O,-10%,?,-7%,6,-9%
Cc1ccccc1CC1(CO)CCCN(C(=O)c2ccc3ncccc3c2)C1 (stereo unspecified),6.5µM*,15µM*,2%,27,1%
Cc1cc(C)c2ccc3c(C)c(C)nc3c2[nH]1,?,21µM*,?,-1,?
O=C(Nc1nc(-c2ccc(F)cc2)cs1)c1cccc(N2C(=O)CCC2=O)c1,?,?,-1%,0,-2%
CCCCN(Cc1nc2ccccc2c(=O)[nH]1)C(=O)c1nn(C)c(=O)c2ccccc12,?,?,-7%,-14,-10%
CCCCC(CC)COC(=O)c1ccccc1C(=O)O (stereo unspecified),-2%[92.5 µM],-15%[92.5 µM],/,/,/
O=C(CC1C(=O)NCCN1Cc1cccc(F)c1)NC1CCCCC1 (stereo unspecified),10%,4%,8%,11,2%
Fc1ccccc1-c1csc(=Nc2cccnc2)n1CC1CCCO1 (stereo unspecified),?,?,-23%,-66*,-21%
COc1ccc(-c2c(C)oc3c(CN4CCOCC4)c(O)ccc3c2=O)cc1,-19%,2%,-3%,-7,13%
COC(=O)/C(C#N)=C/c1c(Oc2cccc(C)c2)nc2ccccn2c1=O,-5%,-39%,8%,-7,17%
COc1ccc(-c2nc(-c3ccccc3)c(-c3cc([N+](=O)[O-])ccc3C)[nH]2)cc1O,?,15µM*,?,-1,?
CC1=C(C)/C(=N\OS(=O)(=O)c2ccc(C)cc2)C=CC1=O,0.58µM*,0.65µM*,6.5µM*,-103*,13µM*
CC(=O)c1c(CSc2ccccc2)oc2ccc(O)c(CN(C)C)c12,23µM*,?,?,-85*,?
Cc1cccc(NC(=O)CSc2nnc(C3CC3)n2CC2CCCO2)c1 (stereo unspecified),27%,-3%,-6%,19,-7%
CC(=O)c1ccc(N2CCN(C(=O)CNS(=O)(=O)c3ccc4c(c3)OCCCO4)CC2)c(F)c1,?,?,-1%,-4,-2%
c1ccc2oc(-c3ccc(Nc4nc(N5CCOCC5)nc(N5CCOCC5)n4)cc3)nc2c1,-26%,-30%,-1%,14,-3%
COc1cc(NS(=O)(=O)c2ccc(C)cc2C)cc(OC)c1OC,6.5µM*,6.5µM*,-39%,24,-27%
C[C@H](CO)N1C[C@H](C)[C@@H](CN(C)C(=O)Nc2ccc3c(c2)OCO3)Oc2c(NC(=O)Nc3ccc4c(c3)OCO4)cccc2C1=O,16µM*,23µM*,-8%,-11,0%
